Reference: PubChem BioAssay (EPA / NIEHS)
Activity calls are given as the source filed them. The calls were made as follows: active = hit-call score of the fitted dose curve at least 0.9, where 1 is the maximum; inactive = score below 0.9.

Key:
[1] = BSK_hDFCGF_SRB: Viability Assessment in the BioMAP Diversity Plus: hDFCGF Assay (AID 2283061); conditions: primary human foreskin fibroblasts;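 also: cells exposed to compound for 24 h before the read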
In short: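 SRB-based viability read on primary human skin fibroblasts at 24 h: TCA fixation, 0.1% dye, 560 nm. Gain or loss of signal is fitted against the DMSO negative control.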

[2] = read-out: TIMP metallopeptidase inhibitor 1 (TIMP1), TIMP1 (gene 7076); assay: BSK_hDFCGF_TIMP1: BioMAP Diversity Plus: hDFCGF Assay for TIMP metallopeptidase inhibitor 1 (TIMP1) Biomarker Activity (AID 2283062); conditions: primary human foreskin fibroblasts; actives raise or lower the signal
In short: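 Bidirectional curve fitting against DMSO baseline yielded this endpoint, based on ELISA detection of TIMP-1 in primary human foreskin fibroblasts exposed to compound for 24 h.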

[3] = read-out: Monokine induced gamma interferon (MIG), CXCL9 (gene 4283); assay: BSK_hDFCGF_MIG: BioMAP Diversity Plus: hDFCGF Assay for Monokine induced gamma interferon (MIG) Biomarker Activity (AID 2283063); conditions: primary human foreskin fibroblasts; actives raise or lower the signal
In short: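 Endpoint derived by bidirectional fitting relative to DMSO; MIG quantified via ELISA in primary human foreskin fibroblasts harvested 24 h after dosing.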

[4] = read-out: Vascular cell adhesion molecule 1 (VCAM1), VCAM1 (gene 7412); assay: BSK_hDFCGF_VCAM1: BioMAP Diversity Plus: hDFCGF Assay for Vascular cell adhesion molecule 1 (VCAM1) Biomarker Activity (AID 2283065); conditions: primary human foreskin fibroblasts; actives raise or lower the signal
In short: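 Measured after 24 h chemical treatment of primary human skin fibroblasts, VCAM-1 was detected by ELISA and concentration-response analysed in both directions versus DMSO vehicle.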

[5] = read-out: Plasminogen activator inhibitor-1 (PAI1), SERPINE1 (gene 5054); assay: BSK_hDFCGF_PAI1: BioMAP Diversity Plus: hDFCGF Assay for Plasminogen activator inhibitor-1 (PAI1) Biomarker Activity (AID 2283066); conditions: primary human foreskin fibroblasts; actives raise or lower the signal
In short: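 Primary dermal fibroblasts (human foreskin), hDFCGF system; compound 24 h; PAI-1 by ELISA; bidirectional fit vs DMSO control.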

[6] = read-out: Intercellular Adhesion Molecule 1 (ICAM1), ICAM1 (gene 3383); assay: BSK_KF3CT_ICAM1: BioMAP Diversity Plus: KF3CT Assay for Intercellular Adhesion Molecule 1 (ICAM1) Biomarker Activity (AID 2283067); conditions: primary human keratinocytes with fibroblasts; actives raise or lower the signal
In short: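 Bidirectional curve fitting against a DMSO baseline was applied to ICAM-1 ELISA signal from primary human skin co-cultures harvested 24 h after treatment, with SRB staining of parallel wells for overt cytotoxicity.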

[7] = read-out: Interferon-gamma inducible Protein 10 (IP10), CXCL10 (gene 3627); assay: BSK_KF3CT_IP10: BioMAP Diversity Plus: KF3CT Assay for Interferon-gamma inducible Protein 10 (IP10) Biomarker Activity (AID 2283068); conditions: primary human keratinocytes with fibroblasts; actives raise or lower the signal
In short: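 ELISA read-out of IP-10 after 24 h chemical dosing of human skin primary co-culture (keratinocytes, foreskin fibroblasts). Gain or loss of signal relative to DMSO, bidirectional curve fit.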

[8] = BSK_KF3CT_SRB: Viability Assessment in the BioMAP Diversity Plus: KF3CT Assay (AID 2283069); conditions: primary human keratinocytes with fibroblasts;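 also: total protein by sulforhodamine B staining as a cytotoxicity measure; read 24 h after compound addition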
In short: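 Human primary keratinocyte plus foreskin fibroblast co-culture exposed to chemicals for 24 h. Total protein measured by 0.1% sulforhodamine B staining after 10% TCA fixation, read at 560 nm; bidirectional fitting versus DMSO baseline.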

[9] = read-out: Interleukin-1 alpha (IL1a), IL1A (gene 3552); assay: BSK_KF3CT_IL1a: BioMAP Diversity Plus: KF3CT Assay for Interleukin-1 alpha (IL1a) Biomarker Activity (AID 2283070); conditions: primary human keratinocytes with fibroblasts; actives raise or lower the signal
In short: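 Human keratinocyte plus foreskin fibroblast primary co-culture, sampled 24 h after chemical dosing. IL-1a measured by ELISA; responses fitted bidirectionally against DMSO baseline (negative control), so gain or loss of signal both count.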

[10] = read-out: TIMP metallopeptidase inhibitor 2 (TIMP2), TIMP2 (gene 7077); assay: BSK_KF3CT_TIMP2: BioMAP Diversity Plus: KF3CT Assay for TIMP metallopeptidase inhibitor 2 (TIMP2) Biomarker Activity (AID 2283071); conditions: primary human keratinocytes with fibroblasts; actives raise or lower the signal
In short: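 Cells: human keratinocytes co-cultured with foreskin fibroblasts. Treat with chemical, 24 h. Measure TIMP-2 by ELISA; fit curves bidirectionally vs DMSO baseline.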

[11] = read-out: Transforming growth factor beta 1 (TGFb1), TGFB1 (gene 7040); assay: BSK_KF3CT_TGFb1: BioMAP Diversity Plus: KF3CT Assay for Transforming growth factor beta 1 (TGFb1) Biomarker Activity (AID 2283072); conditions: primary human keratinocytes with fibroblasts; actives raise or lower the signal
In short: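 Primary human skin cells (keratinocytes, foreskin fibroblasts) were co-cultured, exposed to test chemical and sampled at 24 h. TGF-b1 levels were measured by ELISA and fitted bidirectionally relative to DMSO.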

[12] = read-out: C-C motif chemokine 2 (Homo sapiens) (UniProt P13500); assay: BSK_KF3CT_MCP1: BioMAP Diversity Plus: KF3CT Assay for Monocyte Chemoattractant Protein 1 (MCP1/CCL2) Biomarker Activity (AID 2283073); conditions: primary human keratinocytes with fibroblasts; actives raise or lower the signal
In short: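 Biomarker MCP-1 is measured by ELISA in primary human keratinocytes co-cultured with foreskin fibroblasts, 24 h after chemical treatment; DMSO serves as the negative control and activity baseline.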

[13] = read-out: Matrix Metallopeptidase 9 (MMP9), MMP9 (gene 4318); assay: BSK_KF3CT_MMP9: BioMAP Diversity Plus: KF3CT Assay for Matrix Metallopeptidase 9 (MMP9) Biomarker Activity (AID 2283074); conditions: primary human keratinocytes with fibroblasts; actives raise or lower the signal
In short: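 Keratinocyte plus foreskin fibroblast human primary skin co-culture was dosed with chemical and MMP-9 was quantified by ELISA 24 h later. Bidirectional curve fitting used DMSO as negative control and activity baseline.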

[14] = read-out: urokinase plasminogen activator (uPA), PLAU (gene 5328); assay: BSK_KF3CT_uPA: BioMAP Diversity Plus: KF3CT Assay for urokinase plasminogen activator (uPA) Biomarker Activity (AID 2283075); conditions: primary human keratinocytes with fibroblasts; actives raise or lower the signal
In short: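 Human keratinocyte plus foreskin fibroblast primary co-culture exposed to chemical for 24 h. uPA levels were quantified by ELISA, and activity was fitted bidirectionally against a DMSO negative-control baseline.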

[15] = read-out: CD40, CD40 (gene 958); assay: BSK_LPS_CD40: BioMAP Diversity Plus: LPS Assay for CD40 Biomarker Activity (AID 2283076); conditions: primary human HUVEC with PBMC; actives raise or lower the signal
In short: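 Using a multiplexed primary human co-culture (umbilical vein endothelium plus PBMC), CD40 was read by ELISA 24 h after dosing, with cytotoxicity tracked by sulforhodamine B staining of parallel cultures and activity fitted bidirectionally versus DMSO.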

[16] = read-out: E-selectin (Homo sapiens) (UniProt P16581); assay: BSK_LPS_Eselectin: BioMAP Diversity Plus: LPS Assay for Eselectin Biomarker Activity (AID 2283077); conditions: primary human HUVEC with PBMC; actives raise or lower the signal
In short: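 Dose chemical onto LPS-driven HUVEC/PBMC co-culture; after 24 h, run ELISA for E-selectin; fit up- and down-going responses relative to DMSO control.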

[17] = read-out: Interleukin-8 (IL8), CXCL8 (gene 3576); assay: BSK_LPS_IL8: BioMAP Diversity Plus: LPS Assay for Interleukin-8 (IL8) Biomarker Activity (AID 2283078); conditions: primary human HUVEC with PBMC; actives raise or lower the signal
In short: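 In this LPS system, chemical-treated human umbilical vein endothelium/PBMC co-cultures were harvested at 24 h for IL-8 ELISA.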

[18] = BSK_LPS_SRB: Viability Assessment in the BioMAP Diversity Plus: LPS Assay (AID 2283079); conditions: primary human HUVEC with PBMC;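 also: total protein by sulforhodamine B absorbance as a cytotoxicity measure; measured one day after compound addition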
In short: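 Cytotoxicity endpoint in human endothelial–PBMC co-culture: 24 h exposure, then SRB (0.1%) staining, 560 nm read.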

[19] = read-out: Interleukin-1 alpha (IL1a), IL1A (gene 3552); assay: BSK_LPS_IL1a: BioMAP Diversity Plus: LPS Assay for Interleukin-1 alpha (IL1a) Biomarker Activity (AID 2283080); conditions: primary human HUVEC with PBMC; actives raise or lower the signal
In short: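 Primary human HUVEC and PBMC co-culture stimulated with LPS is dosed and harvested at 24 h. Both increases and decreases in ELISA-measured IL-1a are scored relative to DMSO.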

[20] = read-out: Matrix Metallopeptidase 1 (MMP1), MMP1 (gene 4312); assay: BSK_hDFCGF_MMP1: BioMAP Diversity Plus: hDFCGF Assay for Matrix Metallopeptidase 1 (MMP1) Biomarker Activity (AID 2283064); conditions: primary human foreskin fibroblasts; actives raise or lower the signal
In short: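 Primary human foreskin fibroblasts in the hDFCGF system were dosed with test chemical, and MMP1 was measured by ELISA 24 h later. Values come from bidirectional curve fitting against the DMSO baseline.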

Measured: outcome

E-selectin (Homo sapiens), sequence (P16581 whole entry, looked up): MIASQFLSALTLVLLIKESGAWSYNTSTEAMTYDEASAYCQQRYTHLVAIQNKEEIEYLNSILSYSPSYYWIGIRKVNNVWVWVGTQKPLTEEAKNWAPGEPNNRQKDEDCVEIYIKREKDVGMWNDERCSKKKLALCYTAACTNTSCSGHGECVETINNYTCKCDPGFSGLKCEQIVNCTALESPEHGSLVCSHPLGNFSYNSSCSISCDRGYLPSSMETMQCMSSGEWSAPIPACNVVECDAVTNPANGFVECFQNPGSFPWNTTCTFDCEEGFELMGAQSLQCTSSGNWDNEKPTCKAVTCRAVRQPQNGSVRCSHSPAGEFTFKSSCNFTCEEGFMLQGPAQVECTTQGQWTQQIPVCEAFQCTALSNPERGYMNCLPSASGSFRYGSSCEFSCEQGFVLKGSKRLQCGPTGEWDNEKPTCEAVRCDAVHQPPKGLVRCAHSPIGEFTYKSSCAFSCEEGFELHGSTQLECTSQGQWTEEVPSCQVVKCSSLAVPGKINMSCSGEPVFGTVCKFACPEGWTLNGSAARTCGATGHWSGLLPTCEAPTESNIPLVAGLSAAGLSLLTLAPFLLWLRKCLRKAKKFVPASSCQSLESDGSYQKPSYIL

OC(CCl)CCl
not listed: [20]
inactive: all other assays above

NC(N)=O
not listed: [14] | [20]
inactive: all other assays above

Cn1c(=O)c2[nH]cnc2n(C)c1=O
not listed: [1]
inactive: all other assays above

NC(=O)N1c2ccccc2C=Cc2ccccc21
not listed: [20]
inactive: all other assays above
